This is part of a sample that, as a whole, favours compounds with a hit. Of some 83,000 tested, about 20% had one in any assay.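 Negative percent growth values reflect cell death: -40 means 40% of the cells present at the start died, and -100 means all died.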 A number with no mark means an inactive call. The source made the active and inactive calls. The calls were made as follows: active = growth percent below 10; inactive = the rest.

Test systems include SR leukemia; RPMI-8226 leukemia; OVCAR-8 ovarian; OVCAR-5 ovarian; OVCAR-4 ovarian; SK-OV-3 ovarian; IGROV1 ovarian; OVCAR-3 ovarian; HS 578T breast; NCI/ADR-RES ovarian; T-47D breast; BT-549 breast; MDA-MB-435 melanoma; SW-620 colon; MCF7 breast; HCT-116 colon; HCC-2998 colon; KM12 colon.
What all share (assay): NCI-60 one-dose screen, 48 h (100 = growth as untreated, 0 = no growth, -100 = all killed)
What all share (conditions): 10 µM unless noted

In the case of `CCN(CC)CCOc1ccc2c(-c3ccccc3)c(-c3ccc(OC)cc3)c(=O)oc2c1`, the growth in the assay on SR leukemia is 21.9%; in the assay with RPMI-8226 leukemia it was 48.8%; in the assay on OVCAR-8 ovarian, 72.6%; with OVCAR-5 ovarian, 91.6%; in the assay on OVCAR-4 ovarian it was 73.7%; in the assay on SK-OV-3 ovarian, 84%. For the same compound, the growth was 110% with IGROV1 ovarian; 94.3% in the assay with OVCAR-3 ovarian; 63.4% in the assay on HS 578T breast; 66.7% in the assay on NCI/ADR-RES ovarian; 51.4% in the assay with T-47D breast; 90.6% in the assay with BT-549 breast. Further, the growth was 41.3% in the assay on MDA-MB-435 melanoma; 39.4% with SW-620 colon; 61.3% in the assay on MCF7 breast; 30% with HCT-116 colon; 90.9% with HCC-2998 colon; 60.4% in the assay on KM12 colon.
`O=C(NN1C(=O)CSC1c1cccc([N+](=O)[O-])c1)c1ccc(NC(=O)c2ccccn2)cc1` (centres undefined): the growth in the assay with SR leukemia was 20.5%; in the assay on RPMI-8226 leukemia, 103%; in the assay with OVCAR-8 ovarian, 99.5%; in the assay with OVCAR-5 ovarian, 92.6%; in the assay with OVCAR-4 ovarian, 110%; in the assay with SK-OV-3 ovarian it was 104%. For the same compound, the growth in the assay on IGROV1 ovarian is 90%; with OVCAR-3 ovarian, 103%; in the assay on HS 578T breast it was 103%; in the assay with NCI/ADR-RES ovarian, 90.8%; in the assay on T-47D breast it was 94.7%; with BT-549 breast, 99.6%. For the same compound, the growth in the assay with MDA-MB-435 melanoma is 98.9%; in the assay with SW-620 colon, 104%; in the assay on MCF7 breast, 89.2%; in the assay on HCT-116 colon it was 98.3%; in the assay with HCC-2998 colon it was 90%; in the assay on KM12 colon, 93.8%.
`Cc1[nH]c(C(=O)Nc2ccccc2OC2CCN(CCN3CCOCC3)CC2)c(Cl)c1Cl`: the growth is 10.3% in the assay on SR leukemia; 67.4% in the assay with RPMI-8226 leukemia; 101% in the assay on OVCAR-8 ovarian; 96.4% in the assay with OVCAR-5 ovarian; 97.7% with OVCAR-4 ovarian; 111% in the assay on SK-OV-3 ovarian. The growth was 101% in the assay on IGROV1 ovarian; 109% in the assay with OVCAR-3 ovarian; 93.8% in the assay on HS 578T breast; 97.6% with NCI/ADR-RES ovarian; 86.6% in the assay on T-47D breast; 80.5% in the assay with BT-549 breast. The growth is 105% with MDA-MB-435 melanoma; 99.7% with SW-620 colon; 87.2% in the assay on MCF7 breast; 77.1% in the assay on HCT-116 colon; 107% with HCC-2998 colon; 103% with KM12 colon.
On to `CS(=O)(=O)c1ccc(-c2nc3ccccc3n2CC(=O)N/N=C/c2ccccc2)cc1`, for which the growth in the assay on SR leukemia is 99.1%; in the assay on RPMI-8226 leukemia, 108%; in the assay on OVCAR-8 ovarian, 112%; in the assay on OVCAR-5 ovarian it was 98.5%; with OVCAR-4 ovarian, 116%; with SK-OV-3 ovarian it was 93.2%. In addition, the growth in the assay with IGROV1 ovarian is 99.7%; in the assay on OVCAR-3 ovarian it was 105%; in the assay with HS 578T breast, 102%; in the assay on NCI/ADR-RES ovarian, 105%; in the assay with T-47D breast, 82.4%; in the assay with BT-549 breast, 95.9%. Besides, the growth in the assay with MDA-MB-435 melanoma was 97.2%; in the assay on SW-620 colon it was 103%; in the assay on MCF7 breast, 89.3%; with HCT-116 colon, 81%; in the assay on HCC-2998 colon it was 98.9%; in the assay on KM12 colon it was 107%.
As for `O=c1oc2c(cc1-c1ccccc1)c[n+]([O-])c1ccccc21`, the growth is 103% in the assay on SR leukemia; 98.2% in the assay on RPMI-8226 leukemia; 94.9% in the assay on OVCAR-8 ovarian; 102% with OVCAR-5 ovarian; 98.6% in the assay on OVCAR-4 ovarian; 104% in the assay with SK-OV-3 ovarian. Further, the growth with IGROV1 ovarian was 102%; in the assay on OVCAR-3 ovarian it was 112%; in the assay with HS 578T breast it was 99.9%; in the assay with NCI/ADR-RES ovarian, 109%; in the assay with T-47D breast it was 91%; in the assay on BT-549 breast, 95.5%. Also, the growth in the assay with MDA-MB-435 melanoma is 101%; in the assay with SW-620 colon, 103%; in the assay with MCF7 breast it was 91.1%; in the assay on HCT-116 colon, 98.8%; in the assay with HCC-2998 colon, 107%; in the assay with KM12 colon, 104%.
For `COc1ccc2[nH]cc(-c3nonc3-c3c[nH]c4ccc(Br)cc34)c2c1`, the growth in the assay on SR leukemia was 35.4%; in the assay with RPMI-8226 leukemia it was 52.7%; in the assay with OVCAR-8 ovarian, 48.7%; in the assay on OVCAR-5 ovarian, 47.7%; with OVCAR-4 ovarian, 50.1%; in the assay on SK-OV-3 ovarian it was 56.3%. Also, the growth with IGROV1 ovarian is 65.3%; in the assay on OVCAR-3 ovarian it was 62.6%; with HS 578T breast it was 55.1%; in the assay with NCI/ADR-RES ovarian, 39.9%; in the assay on T-47D breast it was 3.83% (active); in the assay with BT-549 breast it was 74.9%. Also, the growth in the assay on MDA-MB-435 melanoma is 65.8%; in the assay on SW-620 colon it was 59.5%; in the assay with MCF7 breast, 31.2%; in the assay with HCT-116 colon it was 36.7%; with HCC-2998 colon it was 22.2%; in the assay with KM12 colon it was 15.5%.
As for `CCNC(=O)N1CCc2c(Br)c3c(c(OC)c2C1Cc1ccc(OC)cc1)OCO3` (centres undefined), the growth with SR leukemia is 33.1%; in the assay on RPMI-8226 leukemia, 44.3%; in the assay on OVCAR-8 ovarian, 49.8%; with OVCAR-5 ovarian it was 74.4%; in the assay on OVCAR-4 ovarian, 54.3%; with SK-OV-3 ovarian, 27.6%. The growth was 35.7% with IGROV1 ovarian; 7.18% (active) with OVCAR-3 ovarian; 16.9% in the assay with HS 578T breast; 4.18% (active) with NCI/ADR-RES ovarian; 20.6% in the assay with T-47D breast; 30% in the assay on BT-549 breast. For the same compound, the growth in the assay with MDA-MB-435 melanoma was -9.57% (active); with SW-620 colon, 19%; in the assay on MCF7 breast, 12.2%; with HCT-116 colon, 20.9%; with HCC-2998 colon, 71.3%; in the assay with KM12 colon it was 22%.
On to `O=C(Nc1cc(Cl)cc(Cl)c1)Oc1c(Cl)c(Cl)c(Cl)c(Cl)c1Cl`, for which the growth was 64.5% in the assay with SR leukemia; 37% in the assay with RPMI-8226 leukemia; 78.1% with OVCAR-8 ovarian; 87.3% in the assay on OVCAR-5 ovarian; 82.4% in the assay with OVCAR-4 ovarian; 77.2% in the assay on SK-OV-3 ovarian. For the same compound, the growth in the assay on IGROV1 ovarian was 79.2%; in the assay on OVCAR-3 ovarian, 54.9%; in the assay with HS 578T breast it was 63.5%; in the assay on NCI/ADR-RES ovarian, 77.5%; in the assay on T-47D breast, 77.5%; with BT-549 breast, 74.9%. Also, the growth was 75.9% in the assay on MDA-MB-435 melanoma; 88.3% in the assay with SW-620 colon; 83% in the assay on MCF7 breast; 62.1% in the assay with HCT-116 colon; 93.4% with HCC-2998 colon; 83.3% with KM12 colon.

Values taken from PubChem BioAssay (NCI).
